Publication PMC4336329 (PLoS ONE, 2015)
The campaign covered roughly 310,000 compounds. About 14,000 (4.5%) showed an effect of 50% or more. Effects have a minus sign here. This excerpt belongs to a sample that is enriched for strong results.

Each molecule was assayed against human ether-à-go-go-related gene (hERG) potassium channel (human, UniProt Q12809) (assay: primary screen, population patch clamp on CHO cells stably expressing hERG; higher = less effect of the substance).
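Note: peak tail current of the secondary pulse compared with the same well before compound.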

Chain of human ether-à-go-go-related gene (hERG) potassium channel (Q12809 whole entry, looked up): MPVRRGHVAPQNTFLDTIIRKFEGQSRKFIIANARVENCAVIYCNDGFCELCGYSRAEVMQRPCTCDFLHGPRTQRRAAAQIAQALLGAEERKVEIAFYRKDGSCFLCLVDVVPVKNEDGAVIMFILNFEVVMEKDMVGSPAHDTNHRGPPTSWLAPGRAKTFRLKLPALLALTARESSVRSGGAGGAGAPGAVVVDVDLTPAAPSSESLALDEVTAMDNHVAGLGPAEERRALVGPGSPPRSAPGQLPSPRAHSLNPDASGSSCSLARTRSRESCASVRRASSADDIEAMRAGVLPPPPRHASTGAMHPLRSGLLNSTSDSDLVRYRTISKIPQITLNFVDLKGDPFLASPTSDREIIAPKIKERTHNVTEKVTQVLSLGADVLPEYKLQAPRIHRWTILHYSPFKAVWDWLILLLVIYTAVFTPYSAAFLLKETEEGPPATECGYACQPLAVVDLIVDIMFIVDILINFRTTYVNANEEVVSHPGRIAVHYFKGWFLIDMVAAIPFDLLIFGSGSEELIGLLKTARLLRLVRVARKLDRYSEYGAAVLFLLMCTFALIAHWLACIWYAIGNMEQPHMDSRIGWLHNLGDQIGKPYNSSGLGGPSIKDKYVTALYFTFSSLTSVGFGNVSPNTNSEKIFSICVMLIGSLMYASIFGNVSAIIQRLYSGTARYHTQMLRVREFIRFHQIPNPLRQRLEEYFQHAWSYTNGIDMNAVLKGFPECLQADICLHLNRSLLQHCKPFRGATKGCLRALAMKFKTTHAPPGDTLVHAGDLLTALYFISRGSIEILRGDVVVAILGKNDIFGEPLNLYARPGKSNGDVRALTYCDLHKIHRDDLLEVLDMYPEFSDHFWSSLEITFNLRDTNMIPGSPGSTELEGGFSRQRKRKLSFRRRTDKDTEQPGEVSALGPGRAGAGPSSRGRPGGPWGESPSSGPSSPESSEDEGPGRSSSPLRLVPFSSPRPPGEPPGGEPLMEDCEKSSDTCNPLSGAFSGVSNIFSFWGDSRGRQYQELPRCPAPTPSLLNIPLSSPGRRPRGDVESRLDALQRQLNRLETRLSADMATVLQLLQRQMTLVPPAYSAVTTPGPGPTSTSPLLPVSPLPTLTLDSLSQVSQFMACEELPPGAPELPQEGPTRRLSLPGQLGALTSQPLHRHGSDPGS

SMILES	hERG current change (%, negative = inhibition) at 10uM [%]
Cc1ccc(CNC(=O)CCC(=O)N2CC(C)Oc3ccccc32)cc1 (stereo not drawn)	-28
Cc1ccc(OCC(O)CNC2CCCC2)c(C)c1.Cl (stereo not drawn)	7.48
C=CC(C)(C)O[C@@H]1O[C@H](CO)[C@@H](O)[C@H](O)[C@H]1O	40.6
Cc1nc2ccc(NC(=O)Cc3cccc(F)c3)cc2s1	2.56
Cc1cccc(NC(=O)CN2CCCCCC2)c1	7.69
COc1ccc(/C=N/NC(=O)c2ccc(Cn3cc([N+](=O)[O-])cn3)o2)cc1O	15.8
Cc1c(OC(C(=O)O)c2ccccc2)ccc2c1oc(=O)c1ccccc12 (stereo not drawn)	17.3
Cc1cccn2c(=O)c(/C=C(\C#N)S(=O)(=O)c3ccccc3)c(N3CCC(C(N)=O)CC3)nc12	-75.4
Cc1ccc(Nc2nc(NCCO)c3ccccc3n2)cc1C.Cl	-52.4
Cn1c(SCC(=O)Nc2ccccc2)nnc1C(F)(F)F	32.6
O=C1CN(C(=O)COC(=O)CNC(=O)c2ccc(Cl)cc2)c2ccccc2N1	-6.75
CN(CC(=O)NCc1ccncc1)S(=O)(=O)c1ccc(Br)cc1	-13.4
Cc1onc(-c2c(F)cccc2Cl)c1C(=O)c1ccccc1O	-0.367
COc1ccc(-c2cc(C)no2)cc1S(=O)(=O)N1CCN(C(=O)c2ccco2)CC1	-6.28
Cc1ccc(OCc2nc3ccccc3[nH]2)cc1	-9.02
COc1cc(C)c(Br)cc1S(=O)(=O)N1CCCC1	-22.1
O=C(c1ccc(Cl)cc1)c1ccc(OCC(=O)N2CCOCC2)cc1	-40.8
CCOC(=O)c1cnc2ccc(Br)cc2c1NCCCN1CCOCC1	-39
C[C@H]1CN=C(Nc2ccccc2)N1CCc1ccc(F)cc1	-46.3
CN(C)S(=O)(=O)N1CCN(CC(=O)Nc2ccc(Br)cc2)CC1	-49.4
COC(CNC(=O)c1ccc2c3c(onc13)-c1ccccc1C2=O)OC	-1.15
Cc1ccc(N2CC(C(=O)N3CCN(C(=O)c4ccco4)CC3)CC2=O)cc1 (stereo not drawn)	-71.7
CC1(c2nnc(-c3ccc(F)cc3)o2)CC(c2c(Cl)cccc2Cl)=NO1 (stereo not drawn)	-37
COc1ccc(/C=N/n2cnc3c([nH]c4ccccc43)c2=O)cc1CO	11.2
[O-][Cl+3]([O-])([O-])[O-].c1ccc(-c2cc(-c3ccccc3)[n+](-c3ccccc3)c(-c3ccccc3)c2)cc1	-71.3
Cc1ccc(C2CC(=O)C(C=NCCN3CCN(C(=O)Cc4ccccc4)CC3)=C(O)C2)cc1 (stereo not drawn)	-42.8

SMILES	hERG current change (%, negative = inhibition) at 10uM [%]
Cc1noc(/C=C/N(C)C)c1S(=O)(=O)N1CCCC(C(=O)NC2CCCCC2C)C1 (stereo not drawn)	-25.5
COc1cc(/C=N/NC(=O)CCc2n[nH]c(=O)[nH]c2=O)ccc1O	-0.627
Cc1cccc(C(=O)NCCN2CCCC2)c1.Cl	-0.337
Cc1nnc(SCC(=O)Nc2ccc3c(c2)OCCO3)s1	16.9
Cc1c(CN2CC[C@@H](N3CCN(c4ccccn4)CC3)[C@H](O)C2)[nH]c2ccc(F)cc12	-60.9
Nc1ccccc1SC1CC(=O)N(c2ccc3c(c2)OCO3)C1=O (stereo not drawn)	14.7
COc1ccc(CCC(=O)Nc2ccc3c(c2)OCO3)cc1	2.6
O=S(=O)(O/N=C1\CCCc2ccccc21)c1ccccc1	7.59
CCN1CCC(O)(c2ccccc2)C(C(=O)c2ccccc2)C1 (stereo not drawn)	-7.58
O=C(Cn1cccc1C(=O)c1ccccc1)NCCCN1CCc2ccccc2C1	-74.1
COc1ccc(C(=O)N=C2SC3CS(=O)(=O)CC3N2Cc2ccccc2)cc1OC (stereo not drawn)	13.3
Cc1ccc(Nc2c(-c3ccc(N4CCOCC4)cc3)nc3ncccn23)cc1C	7.71
Cc1ccc(C)c(OCCC(=O)NCCc2ccc(S(N)(=O)=O)cc2)c1	10.7
O=C(CSc1ccc2nnc(-c3cccnc3)n2n1)Nc1ccc(F)cc1F	-21.5
Cc1nnc(CN(C)Cc2cn[nH]c2-c2ccc(-c3ccccc3)cc2)o1	-15.1
N/C(Cc1ccc([N+](=O)[O-])cc1)=N\OC(=O)c1cccc(Br)c1	-58
O=C(CO)N/N=C/c1ccccc1F	19.1
CCOC(=O)N1CCN(c2cc(N3CCOCC3)c(F)cc2[N+](=O)[O-])CC1	-18.2
O=C(CN1CCC(NC(=O)c2cccc(F)c2)CC1)Nc1ccc(Br)cc1	-73
Fc1ccc(-c2csc3ncnc(N4CCN(Cc5ccccc5)CC4)c23)cc1	-2.14
CCN(CC(=O)NCc1ccc(Cl)cc1)C(=O)CCc1ccccc1O	-54.1
O=C(O)C(=O)O.O=C(c1ccccc1)c1ccc(OCC(O)CNCc2cccc(Cl)c2)cc1 (stereo not drawn)	-60.3
CC(=O)Nc1ccc(OS(=O)(=O)c2ccc(Cl)cc2)cc1	-24.5
Cc1cc(N)n2nc(-c3ccc(C(C)(C)C)cc3)cc2n1	8.26
CCN(CC(=O)NCc1cccs1)S(=O)(=O)c1cccc(C(C)=O)c1	0.039
